# In all, about 48,000 compounds went through this assay and about 13,000 (27%) showed an effect of 50% or more. This is one part of the list.
# System: Wolbachia pipientis
# Experiment: Anti-Wolbachia Cell-Based Screen
# Format: functional
# Parameters: scale not given: in the data most compounds retested in dose-response had high values
# Conditions: 5 µM
row,Structure (SMILES),Percent Effect [%]
1,CCn1ccnc1CN1CCCC(CO)(CCCc2ccccc2)C1 (stereo not drawn),6.615
2,CN(C)c1nc2c(c(NCc3nnc4n3CCCCC4)n1)CCNC2,114.9
3,CC(C)c1n[nH]c(C2CN(C(=O)c3ccnc(C4CC4)n3)CCO2)n1 (stereo not drawn),106.2
4,CN(C)CC1(O)CCCN(c2nc(-c3ccccc3)no2)CC1 (stereo not drawn),-0.08727
5,COc1ccc(C(C)Nc2ncc(C(N)=O)cc2Cl)cc1F (stereo not drawn),-11.64
6,CCCNC(=O)CN1CCC(NCc2c(C)nn(C)c2OC)CC1,-12.27
7,COc1cccc2c1OCC(C(=O)N1CCN(C3CCCC3)C(=O)C1)C2 (stereo not drawn),-9.278
8,CCc1noc(CN2CCCN(C(N)=O)CC2)n1,-3.109
9,CCS(=O)(=O)N1CCc2cc(C(=O)NC)c(N(C)C)nc2CC1,15.07
10,CCn1cc(CN(C)S(=O)(=O)c2ccc(NC(C)=O)cc2)cn1,5.791
11,CCc1cnc(NCCS(=O)(=O)CC(C)C)nc1,-2.356
12,CCc1nc(CN(C)C(=O)C2CC(=O)N(c3cccc(O)c3)C2)no1 (stereo not drawn),15.35
13,CSCC(=O)N1C[C@H]2CC[C@@H]1CN(C1Cc3ccccc3C1)C2,0.6506
14,O=C(Nc1c(F)cccc1F)N1CC(c2nc(C3CC3)no2)C1,16.35
15,Cc1cc(C)c2c(c1)C1(CC(=O)Nc3c1cnn3C(C)C)C(=O)N2 (stereo not drawn),-4.592
16,COC(=O)CC1CCN(C(=O)c2ccc(C)cc2)CC1,100
17,CC(C)(C)c1noc(CN2CCCN(Cc3cccs3)CC2)n1,1.032
18,CC(c1ccon1)N(C)C(=O)C1CCN(CC(N)=O)CC1 (stereo not drawn),-6.665
19,O=C(NCc1ccccc1)[C@H]1C[C@@H]2CN(S(=O)(=O)C3CC3)C[C@H]1O2,0.5177
20,CC(C)N1CC(C(=O)NC(C)(C)CNC(=O)OC(C)(C)C)CC1=O (stereo not drawn),16.31
21,Cc1noc(C)c1Cn1cc(I)cc(C)c1=O,13.31
22,CCN(C)S(=O)(=O)NCC1(c2ccccc2Br)CC1,2.269
23,O=C(c1cnn2cc(CCO)cnc12)N1CCOC(C(F)(F)F)C1 (stereo not drawn),-0.009577
24,COCC1CN(CCc2ccc(OC)c(OC)c2)Cc2c1cnn2C (stereo not drawn),98.17
25,CCNC(=O)Nc1c(C)cnn1Cc1cc(F)ccc1F,-3.451
26,Cc1cc(C)n(CC2CN(Cc3nnsc3Cl)CCO2)n1 (stereo not drawn),2.291

row,Structure (SMILES),Percent Effect [%]
1,O=C(O)C(F)(F)F.O=C(c1ccccc1)N1CCS(=O)(=O)[C@@H]2CCNCC[C@@H]21,-7.979
2,CN(CC(=O)NCCC#N)C(c1ccccc1)c1ccc(F)cc1 (stereo not drawn),2.68
3,CC(C)(C)c1ncc(C(=O)NCCNC(=O)c2ccccc2)s1,3.571
4,Cc1cc(C(F)(F)F)cc(N2CCC3(CCC(=O)N(CCO)C3)CC2)n1,8.685
5,COc1ccc(S(=O)(=O)N2CCC[C@@H]3CN(C(=O)C4CC4)C[C@@H]32)cc1,61.28
6,Cc1nc2c(c(NCc3ccccc3)n1)CCN(C(=O)NC(C)C)CC2,7.807
7,CC(C)Nc1oc(-c2ccc(S(=O)(=O)N(C)C)o2)nc1C#N,118.4
8,COC1CCN(C(=O)CCc2c(C)nc3ccnn3c2C)CC1,2.453
9,CCc1nc(CSCc2csc(CS(C)(=O)=O)n2)cs1,115
10,CNS(=O)(=O)Cc1ccc(CNc2cncc(-n3cccn3)n2)cc1,3.239
11,c1ccc(Cn2cncn2)c(CNCC2CNc3ccnn3C2)c1 (stereo not drawn),4.151
12,NC(=O)c1nnn(-c2ccc(Br)cc2)n1,2.849
13,CN1CCc2onc(Cn3cccc3)c2C1.O=C(O)C(F)(F)F,-7.222
14,O=c1[nH]nc2nc(N3CCCC3)ccn12,-11.65
15,CCCNC(=O)C(C)Nc1ccc(OCC)cc1 (stereo not drawn) [PROPETAMIDE],-10.93
16,NC(=O)CN1CCC(NC(=O)N2CCCC2c2ccncc2)CC1 (stereo not drawn),-10.76
17,CCCc1c(C(=O)N2CCN(c3ncccn3)CC2)cnn1C,-7.534
18,CS(=O)(=O)NCCC(=O)N1CCN(S(=O)(=O)c2ccc(Br)cc2)CC1,3.27
19,Cc1ccc(CN2CC[C@H]3CO[C@H](CN(C)Cc4ccco4)[C@H]3C2)s1.O=C(O)C(F)(F)F.O=C(O)C(F)(F)F,10.16
20,Cc1nccn1-c1cccc(C2CCCN(C3CCCCC3)C2)n1 (stereo not drawn),-27.27
21,CC(=O)N1CCN(C(=O)NCCCN(C(C)C)S(C)(=O)=O)CC1,-2.467
22,COCCN(C)CC(=O)N1C[C@H]2CC[C@@H]1CN(C(=O)c1ccncc1)C2,3.629
23,Cc1nc(CNCC2Cn3nncc3CO2)cs1.O=C(O)C(F)(F)F (stereo not drawn),95.04
24,Cl.Cn1nc(C2CCN(C(=O)CCN3CCOCC3)CC2)c2cccnc21,110.8
25,CCN(CC)S(=O)(=O)NCc1ccc(-c2ccc(C(N)=O)c(C)n2)cc1,82.68
26,Cc1c(C2N3C[C@]4(C(C)C)CN2C[C@](C(C)C)(C3)C4=O)[nH]c(=O)[nH]c1=O (stereo partly drawn),123.1

row,Structure (SMILES),Percent Effect [%]
1,N#Cc1ccc(N2CCCC3(CCC(=O)N3CC3CC3)CC2)nc1.O=C(O)C(F)(F)F (stereo not drawn),105.4
2,Cc1cccc(OCCC(=O)N2CCCN(C(N)=O)CC2)c1C,-12.46
3,CN1CCN(Cc2noc(-c3cc(-c4ccc(F)cc4)n[nH]3)n2)CC1,-13.75
4,N#Cc1cccc(C(=O)N2CC[C@H]3[C@H]2CCN3CC2CCOCC2)c1.O=C(O)C(F)(F)F,-18.46
5,c1cc(CNCc2ccnc(N3CCCC3)c2)c2c(c1)OCCCO2,-11.45
6,CC1c2ncc(Cn3cncn3)n2CCN1C(=O)[C@H]1CCCO1 (stereo partly drawn),86.12
7,Cc1nc2cc(F)cc(C(=O)N3CCN(CCO)CC3)c2nc1C,-10.5
8,CC1CN(Cc2ccccc2)CCCN1CCNS(C)(=O)=O (stereo not drawn),2.156
9,CC(=O)N1CCCC1C(=O)NCCOc1cccc(F)c1 (stereo not drawn),92.85
10,Cn1cccc1CNC(=O)CCCc1nnc2ccccn12,14.24
11,Cc1c[nH]nc1C1CCCN1Cc1nccn1C.O=CO (stereo not drawn),95.89
12,O=C(Nc1ccc(-c2nc3c([nH]2)CCNC3)cc1)N1CCCC1,-0.2771
13,O=C(COC1CCCCC1)N1CCCC(n2ccnc2)C1 (stereo not drawn),76.06
14,CN1CC(c2ccccc2)CC12CCN(C(=O)c1ccc(Cl)cn1)CC2 (stereo not drawn),-6.025
15,C=C(C)CN1CCC(NC(=O)NCCc2ccccc2OC)CC1,1.808
16,CNC(=O)N1CCC2(CC1)C(=O)N(C)c1c(F)cccc12,16.38
17,COCCN(Cc1ccoc1)C(=O)CSc1ccc(F)cc1,117.6
18,O=C(CN1CCOC(Cn2cccn2)C1)Nc1nncs1 (stereo not drawn),-3.509
19,CCC(Nc1nc(C)nc2onc(C)c12)c1cccs1 (stereo not drawn),84.62
20,COCCCC1CCCN(C(=O)CCc2csc(N)n2)C1 (stereo not drawn),18.03
21,CC(NCc1c(C(C)C)nn(C)c1N(C)C)C(=O)NC1CCCC1.Cl (stereo not drawn),-15.88
22,COc1cc(N2C[C@H]3CN(C(=O)c4cccnc4)C[C@H]3C2)ncn1.O=C(O)C(F)(F)F,-0.6433
23,O=C(CCc1nc2cccnc2[nH]1)NCc1ccc2c(c1)OCO2,27.54
24,COc1ccc(NC(=O)Cn2nc(C)ccc2=O)cc1OC,11.2
25,c1ccc2sc(N3CCN(c4ncnc5c4CCC5)CC3)nc2c1,-7.695
26,CN(C)c1nc(N)nc(CSCCC(=O)Nc2cccc(Cl)c2)n1,5.106

row,Structure (SMILES),Percent Effect [%]
1,Cc1ccc(-c2noc(CN3CCC(N4CCNC4=O)CC3)n2)cc1,76.33
2,Cc1nc(CC(=O)N2CCN(c3ccc(N(C)C)cc3)CC2)cs1,-7.561
3,Cc1cc(C)nc(N2Cc3cnn(Cc4ccc(F)cc4)c3C2)n1,10.67
4,O=C(NCC1(O)CCOC1)NCC1(c2ccccc2Cl)CCC1 (stereo not drawn),17.28
5,COCC1CN(C(=O)c2ccoc2)Cc2cnn(CC3CCOCC3)c21.O=C(O)C(F)(F)F (stereo not drawn),114.4
6,Cc1cccc(S(=O)(=O)N2CCCC3(CCCN3S(C)(=O)=O)C2)c1 (stereo not drawn),110.4
7,CC(C)c1ncncc1C(=O)N1CCN(Cc2ccsc2)CC1,100.4
8,Cc1ccc(Cl)c2ccc(NC(CO)CO)nc12,-18.64
9,CN(C)S(=O)(=O)N1CC(c2ccnc(Nc3ccccn3)n2)C1,81.46
10,CC(C)(C)c1ncc2c(n1)CN(C(=O)c1ccc3[nH]cnc3c1)C2,-16.99
11,Cc1cccc(C(C(=O)NCc2csc(-c3ncccn3)n2)N(C)C)c1 (stereo not drawn),2.9
12,CC(=O)c1cnc(NCCc2csc(-c3cnccn3)n2)nc1C,-3.465
13,O=c1[nH]c(NCc2cccc(-c3ccccc3)c2)nc2c1CCNC2,-0.2023
14,O=C(NCCN1CCCC1)Nc1cc(C(=O)N2CCOCC2)ccc1Cl,-2.741
15,CCOc1ccc(C(=O)N(CCOC)Cc2c(C)nn(CC)c2C)o1,-1.11
16,COc1ncccc1CNC1CCc2c(ccc(=O)n2CC2CC2)C1.O=C(O)C(F)(F)F.O=C(O)C(F)(F)F (stereo not drawn),98.83
17,C=C1C(C)(C)[C@H]2CC[C@]1(C(=O)N1CCC(n3cc(CO)nn3)CC1)C2,93.63
18,c1cncc(-c2ccc3c(c2)CCC32CCNCC2)c1,-33.05
19,O=C(N1CCCC(n2cncn2)C1)C1(c2ccc(Cl)cc2)CCC1 (stereo not drawn),129.1
20,CCC[C@@H]1CN(Cc2ccc3c(c2)OCCO3)C[C@H]1C(=O)O,-6.164
21,Cn1cnc2c1C(C(=O)N1CCCC1)N(S(C)(=O)=O)CC2 (stereo not drawn),3.413
22,NC(=O)C1CCN(C(=O)c2cc(S(=O)(=O)N3CCCCC3)cs2)CC1,2.088
23,CSc1ccc(C(CC(=O)O)NC(=O)c2cc(C)on2)cc1 (stereo not drawn),6.189
24,Cn1ccc2cc(CC3COCCN(C(=O)c4cccnc4)C3)ccc21 (stereo not drawn),69.9
25,O=C(O)C(F)(F)F.O=S(=O)(NC1CCC12CCN(CC1CCOCC1)CC2)c1ccccc1 (stereo not drawn),-4.51

# — ChEMBL document CHEMBL3988442, “University of Dundee, Small-Polar-MMV Screening Library” (2021)
